Common to all, as to test: DAPPL (digital affinity profiling via proximity ligation, sequencing); 10 mM Tris-HCl pH 7.5, 50 mM NaCl, 1 mM DTT, 4% glycerol, room temperature, 30 min; GST-TFs on glutathione beads, 16-mer random dsDNA library, 0.1% formaldehyde crosslink after washing; high values mean tight binding
The target of one assay is T1, FLI1 (Homo sapiens, UniProt Q01543 1-452).
T1 sequence: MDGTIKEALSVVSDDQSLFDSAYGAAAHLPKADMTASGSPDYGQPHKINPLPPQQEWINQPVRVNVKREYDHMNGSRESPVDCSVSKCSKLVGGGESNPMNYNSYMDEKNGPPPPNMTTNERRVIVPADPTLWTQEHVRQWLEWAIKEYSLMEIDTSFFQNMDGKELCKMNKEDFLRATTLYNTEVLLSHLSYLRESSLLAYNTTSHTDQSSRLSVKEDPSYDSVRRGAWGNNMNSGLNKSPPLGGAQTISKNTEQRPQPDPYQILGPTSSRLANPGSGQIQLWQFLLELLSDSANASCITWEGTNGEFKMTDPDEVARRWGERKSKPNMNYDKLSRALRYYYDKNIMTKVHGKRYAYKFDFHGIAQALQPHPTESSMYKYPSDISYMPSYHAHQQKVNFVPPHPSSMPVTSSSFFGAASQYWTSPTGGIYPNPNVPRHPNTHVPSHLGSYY
Conditions: protein: recombinant; tags: N-terminal GST; dsDNA, one strand shown. The method in brief: (§1)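 The binding signal reported is, for every hexamer, its read frequency for a factor over its read frequency for the tag-only sample. Reads came from pools of yeast-expressed, GST-fused human transcription factors on glutathione beads, barcoded with DNA and mixed with that sample, which were incubated with 200 nmole of a random double-stranded 16-mer DNA library in Tris/NaCl/DTT/glycerol buffer at room temperature for 30 min. After washing, the pools were crosslinked with 0.1% formaldehyde, proximity-ligated with BsaI/T4 ligase for 1 h at 37 °C, PCR-amplified and sequenced on an Illumina NextSeq500.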

A further assay deals with T2, ELK1 (Homo sapiens, UniProt P19419 1-428).
T2 sequence: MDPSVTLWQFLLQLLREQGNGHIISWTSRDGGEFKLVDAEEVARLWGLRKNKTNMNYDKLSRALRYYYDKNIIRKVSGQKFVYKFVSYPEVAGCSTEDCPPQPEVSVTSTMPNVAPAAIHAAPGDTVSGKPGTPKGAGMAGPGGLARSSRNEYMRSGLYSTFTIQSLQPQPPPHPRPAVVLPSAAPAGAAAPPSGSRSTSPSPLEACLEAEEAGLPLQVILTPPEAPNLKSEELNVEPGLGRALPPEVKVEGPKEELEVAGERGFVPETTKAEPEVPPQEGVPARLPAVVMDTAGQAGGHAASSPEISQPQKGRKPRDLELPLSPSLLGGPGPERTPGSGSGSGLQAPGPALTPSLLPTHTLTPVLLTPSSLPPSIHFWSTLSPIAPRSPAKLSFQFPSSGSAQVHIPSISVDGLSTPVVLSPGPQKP
Conditions: protein: recombinant; tags: N-terminal GST; dsDNA, one strand shown. The method in brief:
as §1

A further assay addresses T3, GABPA (Homo sapiens, UniProt Q06546 1-454).
T3 sequence: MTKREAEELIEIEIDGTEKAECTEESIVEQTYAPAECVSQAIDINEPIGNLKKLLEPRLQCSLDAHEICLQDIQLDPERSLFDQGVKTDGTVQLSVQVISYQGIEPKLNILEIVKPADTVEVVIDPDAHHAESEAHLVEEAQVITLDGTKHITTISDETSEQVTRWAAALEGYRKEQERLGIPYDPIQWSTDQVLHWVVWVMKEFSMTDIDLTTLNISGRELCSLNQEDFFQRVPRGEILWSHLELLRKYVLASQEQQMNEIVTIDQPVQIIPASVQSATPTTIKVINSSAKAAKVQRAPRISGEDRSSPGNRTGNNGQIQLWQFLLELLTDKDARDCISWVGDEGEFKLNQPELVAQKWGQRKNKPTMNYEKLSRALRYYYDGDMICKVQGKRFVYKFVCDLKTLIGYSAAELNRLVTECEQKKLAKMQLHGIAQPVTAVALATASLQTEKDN
As to conditions: protein: recombinant; tags: N-terminal GST; dsDNA, one strand shown. The method in brief: as §1

For a further assay, the target named is T4, ERG (Homo sapiens, UniProt P11308 1-479).
T4 sequence: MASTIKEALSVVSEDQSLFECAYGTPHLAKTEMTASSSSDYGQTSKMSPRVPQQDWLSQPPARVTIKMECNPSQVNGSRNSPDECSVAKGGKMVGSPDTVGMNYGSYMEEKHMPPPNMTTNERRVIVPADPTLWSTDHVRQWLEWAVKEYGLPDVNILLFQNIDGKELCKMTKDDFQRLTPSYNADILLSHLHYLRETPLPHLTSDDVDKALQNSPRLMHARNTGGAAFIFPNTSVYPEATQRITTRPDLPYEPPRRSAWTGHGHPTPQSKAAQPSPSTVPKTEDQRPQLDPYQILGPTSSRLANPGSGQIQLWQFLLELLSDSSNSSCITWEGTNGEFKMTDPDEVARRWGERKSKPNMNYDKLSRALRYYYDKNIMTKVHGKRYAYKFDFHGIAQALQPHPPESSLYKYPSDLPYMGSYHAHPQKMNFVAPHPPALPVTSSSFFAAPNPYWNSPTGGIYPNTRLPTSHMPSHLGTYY
Conditions: protein: recombinant; tags: N-terminal GST; dsDNA, one strand shown. Put shortly:
as §1

For a further assay, the target named is ELF1 (Homo sapiens, UniProt P32519 1-619). Conditions: protein: recombinant; tags: N-terminal GST; dsDNA, one strand shown. Put shortly:
as §1

The target in a further assay is T5, EHF (Homo sapiens, UniProt Q9NZC4 1-300).
T5 sequence: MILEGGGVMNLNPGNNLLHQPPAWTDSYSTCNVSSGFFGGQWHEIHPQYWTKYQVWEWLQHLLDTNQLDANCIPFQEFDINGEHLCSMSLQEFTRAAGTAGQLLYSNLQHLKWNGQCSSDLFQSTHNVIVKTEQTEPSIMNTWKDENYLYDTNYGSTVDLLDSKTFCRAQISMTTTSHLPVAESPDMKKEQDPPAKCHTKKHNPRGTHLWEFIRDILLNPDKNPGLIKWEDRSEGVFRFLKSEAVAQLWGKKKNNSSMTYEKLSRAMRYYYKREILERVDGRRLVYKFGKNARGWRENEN
As to conditions: protein: recombinant; tags: N-terminal GST; dsDNA, one strand shown. The method in brief: as §1

In a further assay the target is SPI1 (Homo sapiens, UniProt P17947 1-270). Conditions: protein: recombinant; tags: N-terminal GST; dsDNA, one strand shown. The method in brief: as §1
Another assay concerns the target SPIB (Homo sapiens, UniProt Q01892 1-262). Conditions: protein: recombinant; tags: N-terminal GST; dsDNA, one strand shown. The method in brief:
as §1

Another assay concerns the target T6, ELK3 (Homo sapiens, UniProt P41970 1-407).
T6 sequence: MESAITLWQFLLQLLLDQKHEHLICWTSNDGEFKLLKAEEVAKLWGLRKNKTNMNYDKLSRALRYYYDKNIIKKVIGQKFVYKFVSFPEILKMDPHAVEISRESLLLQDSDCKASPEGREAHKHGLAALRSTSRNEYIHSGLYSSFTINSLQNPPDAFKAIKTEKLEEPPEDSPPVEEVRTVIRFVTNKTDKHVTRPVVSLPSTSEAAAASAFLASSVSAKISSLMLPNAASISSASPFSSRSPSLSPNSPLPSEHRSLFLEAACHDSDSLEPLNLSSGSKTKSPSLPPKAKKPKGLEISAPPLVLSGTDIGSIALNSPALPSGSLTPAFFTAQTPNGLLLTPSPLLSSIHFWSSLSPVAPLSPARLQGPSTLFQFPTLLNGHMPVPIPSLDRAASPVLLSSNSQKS
As to conditions: protein: recombinant; tags: N-terminal GST; dsDNA, one strand shown. Put shortly:
as §1

For a further assay, the target named is T7, FEV (Homo sapiens, UniProt Q99581 1-238).
T7 sequence: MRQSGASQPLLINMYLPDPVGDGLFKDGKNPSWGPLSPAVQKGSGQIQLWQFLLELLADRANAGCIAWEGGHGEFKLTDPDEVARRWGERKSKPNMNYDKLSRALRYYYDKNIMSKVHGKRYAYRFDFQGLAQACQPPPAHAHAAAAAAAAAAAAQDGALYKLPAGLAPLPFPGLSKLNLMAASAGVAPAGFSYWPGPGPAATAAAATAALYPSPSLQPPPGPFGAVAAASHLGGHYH
As to conditions: protein: recombinant; tags: N-terminal GST; dsDNA, one strand shown. The method in brief:
as §1

Another assay addresses ETV5 (Homo sapiens, UniProt P41161 1-510). As to conditions: protein: recombinant; tags: N-terminal GST; dsDNA, one strand shown. Put shortly:
as §1

The target in the next assay is HSF1 (Homo sapiens, UniProt Q00613 1-529). As to conditions: protein: recombinant; tags: N-terminal GST; chain copies: 3; dsDNA, one strand shown. The method in brief:
as §1

In the next assay the target is T8, SPIC (Homo sapiens, UniProt Q8N5J4 1-248).
T8 sequence: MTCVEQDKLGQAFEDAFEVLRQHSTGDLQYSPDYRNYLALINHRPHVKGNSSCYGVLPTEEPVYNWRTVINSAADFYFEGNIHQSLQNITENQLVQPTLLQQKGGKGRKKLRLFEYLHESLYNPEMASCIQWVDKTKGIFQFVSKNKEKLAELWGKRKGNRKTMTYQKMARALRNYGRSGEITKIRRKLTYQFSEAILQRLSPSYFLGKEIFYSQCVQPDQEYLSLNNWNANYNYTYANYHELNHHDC
Conditions: protein: recombinant; tags: N-terminal GST; dsDNA, one strand shown. The method in brief:
as §1

For another assay, the target named is ELF4 (Homo sapiens, UniProt Q99607 1-663). Conditions: protein: recombinant; tags: N-terminal GST; dsDNA, one strand shown. The method in brief:
as §1

A further assay concerns the target T9, ELK4 (Homo sapiens, UniProt P28324-2 1-405).
T9 sequence: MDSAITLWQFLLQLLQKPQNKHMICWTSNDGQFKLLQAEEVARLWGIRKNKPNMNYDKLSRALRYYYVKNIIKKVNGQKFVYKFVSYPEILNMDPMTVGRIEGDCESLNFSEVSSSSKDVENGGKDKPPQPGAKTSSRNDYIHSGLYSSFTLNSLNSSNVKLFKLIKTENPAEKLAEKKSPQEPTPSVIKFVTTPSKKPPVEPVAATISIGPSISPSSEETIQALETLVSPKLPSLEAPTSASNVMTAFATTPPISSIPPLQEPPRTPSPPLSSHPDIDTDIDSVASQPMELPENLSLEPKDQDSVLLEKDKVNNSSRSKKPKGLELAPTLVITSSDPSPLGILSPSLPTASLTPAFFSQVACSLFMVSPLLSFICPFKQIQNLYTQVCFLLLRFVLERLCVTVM
As to conditions: protein: recombinant; tags: N-terminal GST; dsDNA, one strand shown. Put shortly: as §1

The next assay concerns the target T10, ETV2 (Homo sapiens, UniProt O00321 1-342).
T10 sequence: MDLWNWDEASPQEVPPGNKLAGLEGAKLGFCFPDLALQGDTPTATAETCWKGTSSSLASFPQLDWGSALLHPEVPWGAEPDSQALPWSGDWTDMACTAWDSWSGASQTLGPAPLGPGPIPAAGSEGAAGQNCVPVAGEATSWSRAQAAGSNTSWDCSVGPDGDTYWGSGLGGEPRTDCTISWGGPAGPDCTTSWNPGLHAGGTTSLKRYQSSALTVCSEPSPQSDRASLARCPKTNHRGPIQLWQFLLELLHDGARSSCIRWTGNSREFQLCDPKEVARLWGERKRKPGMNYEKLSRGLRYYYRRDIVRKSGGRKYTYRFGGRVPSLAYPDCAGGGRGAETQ
Conditions: protein: recombinant; tags: N-terminal GST; dsDNA, one strand shown. Put shortly:
as §1

Another assay concerns the target T11, ELF3 (Homo sapiens, UniProt P78545 1-371).
T11 sequence: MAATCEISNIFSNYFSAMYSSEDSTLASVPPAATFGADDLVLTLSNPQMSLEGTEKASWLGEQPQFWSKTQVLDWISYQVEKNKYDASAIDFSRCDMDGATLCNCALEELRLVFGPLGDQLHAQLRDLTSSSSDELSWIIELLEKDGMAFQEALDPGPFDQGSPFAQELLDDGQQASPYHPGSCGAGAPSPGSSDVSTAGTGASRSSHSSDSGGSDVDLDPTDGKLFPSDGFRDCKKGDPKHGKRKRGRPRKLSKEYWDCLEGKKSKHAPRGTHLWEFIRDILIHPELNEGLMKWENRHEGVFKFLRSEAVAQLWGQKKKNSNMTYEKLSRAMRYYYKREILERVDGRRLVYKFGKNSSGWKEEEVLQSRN
Conditions: protein: recombinant; tags: N-terminal GST; dsDNA, one strand shown. The method in brief: as §1

The next assay addresses CRX (Homo sapiens, UniProt O43186 1-299). Conditions: protein: recombinant; tags: N-terminal GST; dsDNA, one strand shown. Put shortly: as §1
For another assay, the target named is ETV1 (Homo sapiens, UniProt P50549 1-477). As to conditions: protein: recombinant; tags: N-terminal GST; dsDNA, one strand shown. Put shortly: as §1
Sequence of ETV1 (P50549 whole entry): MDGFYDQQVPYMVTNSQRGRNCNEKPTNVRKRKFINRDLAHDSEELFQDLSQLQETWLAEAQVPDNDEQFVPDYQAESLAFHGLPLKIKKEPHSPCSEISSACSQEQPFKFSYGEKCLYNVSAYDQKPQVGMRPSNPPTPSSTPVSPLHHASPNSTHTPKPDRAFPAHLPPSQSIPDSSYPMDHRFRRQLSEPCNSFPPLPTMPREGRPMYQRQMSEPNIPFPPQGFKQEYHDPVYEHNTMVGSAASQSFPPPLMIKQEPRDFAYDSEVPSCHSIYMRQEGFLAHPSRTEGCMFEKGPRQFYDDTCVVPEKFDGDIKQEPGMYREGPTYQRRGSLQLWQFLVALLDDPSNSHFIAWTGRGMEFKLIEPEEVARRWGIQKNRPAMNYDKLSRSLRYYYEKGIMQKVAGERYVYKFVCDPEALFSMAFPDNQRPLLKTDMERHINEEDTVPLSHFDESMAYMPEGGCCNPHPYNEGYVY

Sequence of HSF1 (Q00613 whole entry): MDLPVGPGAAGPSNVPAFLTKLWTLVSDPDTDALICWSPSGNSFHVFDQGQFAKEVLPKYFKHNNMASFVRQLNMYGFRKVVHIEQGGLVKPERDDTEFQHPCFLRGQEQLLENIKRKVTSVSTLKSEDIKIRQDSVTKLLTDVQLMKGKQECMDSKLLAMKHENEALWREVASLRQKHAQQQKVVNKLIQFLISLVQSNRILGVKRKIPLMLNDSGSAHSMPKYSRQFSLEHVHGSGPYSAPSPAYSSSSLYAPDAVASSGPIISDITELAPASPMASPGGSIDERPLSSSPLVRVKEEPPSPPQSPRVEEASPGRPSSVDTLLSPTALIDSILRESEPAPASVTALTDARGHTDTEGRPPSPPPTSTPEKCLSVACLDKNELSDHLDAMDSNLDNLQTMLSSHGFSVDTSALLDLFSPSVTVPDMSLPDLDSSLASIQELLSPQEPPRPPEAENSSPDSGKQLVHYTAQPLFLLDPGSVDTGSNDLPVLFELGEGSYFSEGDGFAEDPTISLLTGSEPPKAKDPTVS
Sequence of SPIB (Q01892 whole entry): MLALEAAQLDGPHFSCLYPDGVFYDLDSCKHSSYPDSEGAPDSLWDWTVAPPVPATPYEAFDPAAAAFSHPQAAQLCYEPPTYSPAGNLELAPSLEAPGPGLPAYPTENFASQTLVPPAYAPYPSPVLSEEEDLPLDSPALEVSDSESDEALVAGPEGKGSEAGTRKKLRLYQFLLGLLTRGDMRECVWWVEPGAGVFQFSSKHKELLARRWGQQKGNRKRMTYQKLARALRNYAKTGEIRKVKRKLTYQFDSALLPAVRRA
Sequence of ELF1 (P32519 whole entry): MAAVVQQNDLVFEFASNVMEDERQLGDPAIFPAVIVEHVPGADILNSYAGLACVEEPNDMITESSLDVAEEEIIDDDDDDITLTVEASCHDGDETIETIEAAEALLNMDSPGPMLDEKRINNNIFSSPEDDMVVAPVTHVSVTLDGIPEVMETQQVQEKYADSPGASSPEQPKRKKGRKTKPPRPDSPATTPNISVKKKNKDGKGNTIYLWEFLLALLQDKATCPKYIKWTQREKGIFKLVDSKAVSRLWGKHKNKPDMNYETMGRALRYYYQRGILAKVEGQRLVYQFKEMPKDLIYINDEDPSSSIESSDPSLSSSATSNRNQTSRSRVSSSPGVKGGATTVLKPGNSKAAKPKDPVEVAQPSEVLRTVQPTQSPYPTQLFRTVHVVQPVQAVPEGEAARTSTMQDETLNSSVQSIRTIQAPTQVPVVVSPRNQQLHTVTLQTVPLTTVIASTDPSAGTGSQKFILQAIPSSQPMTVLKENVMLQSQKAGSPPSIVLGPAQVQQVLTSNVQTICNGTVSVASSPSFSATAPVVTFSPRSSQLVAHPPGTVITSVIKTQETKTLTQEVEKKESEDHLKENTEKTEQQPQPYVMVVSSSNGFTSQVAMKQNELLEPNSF
Sequence of ETV5 (P41161 whole entry): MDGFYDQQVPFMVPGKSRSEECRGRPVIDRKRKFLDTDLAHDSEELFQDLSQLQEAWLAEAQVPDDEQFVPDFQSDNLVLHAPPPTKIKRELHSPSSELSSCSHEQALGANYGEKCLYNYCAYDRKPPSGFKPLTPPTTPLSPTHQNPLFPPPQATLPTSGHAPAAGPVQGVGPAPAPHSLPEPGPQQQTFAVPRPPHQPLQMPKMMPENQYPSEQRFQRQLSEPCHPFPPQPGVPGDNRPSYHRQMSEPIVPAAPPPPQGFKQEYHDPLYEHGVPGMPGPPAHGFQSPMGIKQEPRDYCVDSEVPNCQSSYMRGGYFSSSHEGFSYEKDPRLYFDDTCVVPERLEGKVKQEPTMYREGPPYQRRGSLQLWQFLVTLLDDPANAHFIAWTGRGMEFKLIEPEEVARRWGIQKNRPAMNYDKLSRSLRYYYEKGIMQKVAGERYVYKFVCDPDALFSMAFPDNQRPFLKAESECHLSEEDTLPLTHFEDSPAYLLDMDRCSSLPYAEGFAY
Sequence of ELF4 (Q99607 whole entry): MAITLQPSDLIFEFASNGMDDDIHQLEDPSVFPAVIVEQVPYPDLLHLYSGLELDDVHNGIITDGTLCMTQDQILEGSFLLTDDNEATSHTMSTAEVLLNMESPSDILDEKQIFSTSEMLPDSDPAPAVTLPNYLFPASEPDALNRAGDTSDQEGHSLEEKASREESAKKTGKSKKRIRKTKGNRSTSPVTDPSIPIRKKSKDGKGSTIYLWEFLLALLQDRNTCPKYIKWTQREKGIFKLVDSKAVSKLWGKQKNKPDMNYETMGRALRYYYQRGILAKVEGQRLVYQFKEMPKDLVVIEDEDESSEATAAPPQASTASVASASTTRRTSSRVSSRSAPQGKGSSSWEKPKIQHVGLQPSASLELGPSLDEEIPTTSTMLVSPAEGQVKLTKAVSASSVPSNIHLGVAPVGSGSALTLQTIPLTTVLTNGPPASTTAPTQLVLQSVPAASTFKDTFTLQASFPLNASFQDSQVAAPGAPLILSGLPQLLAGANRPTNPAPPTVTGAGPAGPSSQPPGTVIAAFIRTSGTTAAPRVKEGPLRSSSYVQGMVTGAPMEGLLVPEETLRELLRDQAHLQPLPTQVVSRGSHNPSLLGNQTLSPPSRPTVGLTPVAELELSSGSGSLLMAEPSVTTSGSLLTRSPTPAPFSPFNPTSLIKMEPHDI
Sequence of CRX (O43186 whole entry): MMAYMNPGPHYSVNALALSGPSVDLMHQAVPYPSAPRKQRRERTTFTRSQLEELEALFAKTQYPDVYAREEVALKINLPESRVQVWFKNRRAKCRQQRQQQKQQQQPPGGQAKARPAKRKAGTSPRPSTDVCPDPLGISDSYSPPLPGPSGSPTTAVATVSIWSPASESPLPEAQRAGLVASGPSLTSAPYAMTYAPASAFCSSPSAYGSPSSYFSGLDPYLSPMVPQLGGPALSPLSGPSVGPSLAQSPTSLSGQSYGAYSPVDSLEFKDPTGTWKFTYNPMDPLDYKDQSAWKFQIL

On to CCCTTT, for which the binding signal was 1.47 fold enrichment (6-mer frequency, TF over GST control) with FLI1; 1.36 fold enrichment (6-mer frequency, TF over GST control) in the assay with ELK1; 1.51 fold enrichment (6-mer frequency, TF over GST control) with GABPA; 1.45 fold enrichment (6-mer frequency, TF over GST control) with ERG; 1.36 fold enrichment (6-mer frequency, TF over GST control) with ELF1; 1.35 fold enrichment (6-mer frequency, TF over GST control) with EHF. Also, the binding signal with SPI1 is 1.96 fold enrichment (6-mer frequency, TF over GST control); with SPIB, 1.49 fold enrichment (6-mer frequency, TF over GST control); with ELK3, 1.43 fold enrichment (6-mer frequency, TF over GST control); with FEV, 1.46 fold enrichment (6-mer frequency, TF over GST control); with ETV5 it was 1.45 fold enrichment (6-mer frequency, TF over GST control); with HSF1, 1.25 fold enrichment (6-mer frequency, TF over GST control). The binding signal was 1.34 fold enrichment (6-mer frequency, TF over GST control) with SPIC; 1.49 fold enrichment (6-mer frequency, TF over GST control) in the assay with ELF4; 1.34 fold enrichment (6-mer frequency, TF over GST control) with ELK4; 1.33 fold enrichment (6-mer frequency, TF over GST control) in the assay with ETV2; 1.68 fold enrichment (6-mer frequency, TF over GST control) in the assay with ELF3; 1.35 fold enrichment (6-mer frequency, TF over GST control) with CRX. In addition, the binding signal in the assay with ETV1 was 1.4 fold enrichment (6-mer frequency, TF over GST control).

Source of the values: PMC7862700, “An all-to-all approach to the identification of sequence-specific readers for epigenetic DNA modifications on cytosine”.
